The entries come from a sample that favours hits as a whole.
AMA1-RON2 inh = AMA1-RON2 (P. falciparum) interaction inhibition; 360,000 compounds, 0.2% hits; AID 720542; Potency, µM (titrated, usually from 58.2 µM), inactives show at the top dose activity change, negative = inhibition, actives largely listed as inhibitors; AlphaScreen AMA1-biotinylated RON2 peptide binding; active means well fitted inhibition curve with a large enough effect; inconclusive means small, poorly fitted or top-dose-only effect; inactive means no such curve, though single readings can be large or run the other way;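 further: potency means the concentration at half of the fitted maximal effect; 0% = vehicle wells and -100% = peptide control; nearly all actives have a fitted effect of over 45% in size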
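AMA1 (3D7) with his tag at 25 nM final met compounds first, then biotinylated RON2 peptide at 25 nM; detection used donor plus acceptor beads, 10 µg/mL apiece, read by AlphaScreen after 30 min at room temperature.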
Shiga inhibitor = Shiga toxin inhibition; inhibition, % at 38.7 µM; Vero cells, Shiga toxin protein synthesis inhibition reporter; 290,000 compounds, 9.2% hits; in the data active means inhibition mostly above about 28%, no sharp cut-off; inactive means mostly below about 43%; further: 0% is about no effect
CHX counter = counter-screen for Shiga toxin inhibitors: cycloheximide protein synthesis inhibition. cell reporter, cycloheximide protein synthesis inhibition counterscreen. max response, %. 300,000 compounds, 12% hits. AID 2314; in the data active means max response mostly above about 13%, no sharp cut-off; inactive means mostly below about 14%; further: read at 38.3 µM for the half of the compounds with a filed dose; 0% is about no effect
LASV entry inh = inhibitors of Lassa virus binding or cell entry; 300,000 compounds, 1.2% hits; Lassa virus pseudotype entry inhibition, cell reporter; Potency, µM (top dose mostly 37.9 µM), for inactives: top-dose activity change, negative = inhibition, hits mostly inhibitors; AID 540256; calls by dose curve; tested in HEK293 cells; further: potency means the concentration at half of the fitted maximal effect; on the % scale 0 is the no-effect control and ±100 the full control effect; nearly all actives have a fitted effect of over 50% in size
Marburg entry inh = blocks Marburg virus binding to or entry into cells. Marburg virus pseudotyped entry inhibition, cell reporter. Potency, µM (top dose mostly 37.8 µM), without a hit: top-dose activity change, negative = inhibition, usual class: inhibitors. 300,000 compounds, 1.8% hits. AID 540276; calls by dose curve; tested in HEK293 cells; further: potency means the concentration at half of the fitted maximal effect; on the % scale 0 is the no-effect control and ±100 the full control effect
Numbers without * were called inactive; ? = inconclusive; nt = no result given; ! = a repeat was not active; [ ] = another dose, or the depositor's remark.

SMILES | AMA1-RON2 inh | Shiga inhibitor | CHX counter | LASV entry inh | Marburg entry inh
CCCc1nc(SCc2ccc(OCC)cc2)n[nH]1 | -2% | 69 | 5 | 1%[46.1 µM] | ?
Cc1csc2nc(CNC(=O)C3CCCCC3)cn12 | 7% | 10 | 13* | nt | nt
O=C(CSc1ccc(-c2ccc(Cl)cc2)nn1)N1CCCc2ccccc21 | -5% | 26 | 13* | ? | ?
Cc1ccc(N(CC(=O)N/N=C/c2cc(C)n(-c3ccccc3C)c2C)S(C)(=O)=O)cc1 | 19% | -4 | 14 | ? | -9%
COc1cccc(NS(=O)(=O)c2ccc3c(c2)NC(=O)C(C)S3)c1 (stereo not given) | -6% | 4 | -3 | nt | nt
CCOc1cc(/C=C2\SC(=O)N(c3ccc(O)cc3)C2=O)ccc1O | 3% | 50* | 9.3* | nt | nt
CN(Cc1c(F)cccc1Cl)C(=O)CNC(=O)c1cccs1 | 1% | 94* | 39* | nt | nt
CCN1CCN(c2cc3c(nn2)Oc2ccccc2N3C)CC1 | -5% | 52* | 49* | 2% | ?
CCCNC(=O)CSc1nc2nc(C)c(Cc3ccccc3Cl)c(C)n2n1 | nt | nt | nt | -3%[46.1 µM] | 4%[46.1 µM]
O=C(CN1CCN(C(=O)c2ccco2)CC1)Nc1ccc(F)cc1F | 11% | 36* | 24* | ? | ?
Fc1ccccc1N1CCN(c2ncnc3[nH]ncc23)CC1 | 18% | 1 | 12 | 10µM* | 5µM*
Cc1ccc2cc(/C=N/NC(=O)c3ccc(F)cc3)c(Cl)nc2c1 | 9% | -7 | -2 | 12% | 1%
O=C(Nc1c(C(=O)Nc2cccc(F)c2)oc2ccccc12)c1ccc2c(c1)OCO2 | 6% | 30 | 12 | 16% | ?
COC(=O)NC/C=C\c1nc(CCCO)co1 | nt | nt | nt | nt | -24%[14.2 µM]
Cc1ccc2c(c1)c1c(c(=O)n(Cc3ccccc3)c(=O)n1Cc1ccccc1F)n2C | nt | nt | nt | 9%[46.1 µM] | nt
COC(=O)c1cc(NC(=O)/C=C/c2ccc3c(c2)OCO3)cc(C(=O)OC)c1 | 3% | -2 | -2 | ? | ?
COc1ccc2oc(=O)c(C(=O)NCc3ccco3)cc2c1 | 4% | 85* | 25* | 8% | 9%[46.1 µM]
Cc1cc(NS(=O)(=O)c2cn(C)c(C)n2)ccc1Br | nt | nt | nt | 31%[46.1 µM] | nt
COc1ccc(C2C(C(N)=O)=C(C)Nc3nc(CCCO)nn32)c(OC)c1 (stereo not given) | nt | nt | nt | 3%[46.1 µM] | -11%[46.1 µM]
O=C(/C=C/c1ccc2c(c1)OCO2)c1ccco1 | -23% | 29* | 17* | -18% | 1%
COC(=O)c1ccc2c(c1O)C(=O)c1ccccc1C2=O | -25% | 64* | 39* | ? | ?
CCOC(=O)c1[nH]c(C)c(C(=O)NCCc2ccccc2)c1C | nt | nt | nt | -18%[46.1 µM] | -18%[46.1 µM]
Cc1[nH]n(-c2ccc([N+](=O)[O-])cc2)c(=O)c1C=NCCc1c(C)[nH]c2ccccc12 | 42% | -12 | -1 | 8% | ?
CCCN(CC1CCCO1)C(=O)CCc1nnc(CCc2ccc(OC)cc2)o1 (stereo not given) | 4% | 16 | 27* | nt | nt
COc1ccc2[nH]c3c(NCCN4CCCCC4)ncnc3c2c1 | nt | 4 | 6 | nt | -5%
SMILES | AMA1-RON2 inh | Shiga inhibitor | CHX counter | LASV entry inh | Marburg entry inh
N#Cc1c(NC(=S)NC(=O)Cc2cccs2)sc2c1CCCCC2 | 29% | 3 | 2 | -1% | 28%
Cc1ccccc1Oc1nnc(-c2cccs2)c2ccccc12 | -14% | -12 | 0 | 4% | ?
CCOC(=O)CN1C(=O)N[C@@H](CCc2ccccc2)[C@@H](C(=O)OC)[C@H]1C | 14% | nt | nt | nt | nt
COc1cccc(-n2ccnc2SCC(=O)Nc2ccccc2)c1 | -14% | -1 | 8 | -6% | 15%
CS(=O)(=O)N1N=C(c2ccccc2)CC1c1ccc2c(c1)OCO2 (stereo not given) | -9% | 99* | 66* | ? | ?
C=CCNC(=O)CCc1nnc(C2(c3ccc(Cl)cc3)CCC2)o1 | -10% | 85* | 55* | nt | nt
CC(C)CNC(=O)c1ccc(Cl)c(N)c1 | nt | 9 | -3 | -20% | 16%
CCOc1ccc(N(CC(=O)Nc2cc(C)cc(C)c2)S(C)(=O)=O)cc1 | -8% | 75* | 59* | nt | nt
Cc1c(C(=O)N(Cc2ccc(Cl)cc2)CC2CCCO2)oc2ccc(F)cc12 (stereo not given) | nt | nt | nt | -20%[46.1 µM] | 12%[46.1 µM]

Assay outcomes (PubChem)
